Results filed as inconclusive are left out. A call without a number means that no potency is given here. A number with no mark means an inactive call. Activity calls are given as the source filed them. The call rests on the fitted dose curve; in most records, active means well fitted cell-killing curve with a large enough effect; inconclusive means small, poorly fitted or top-dose-only effect, or effect the other way; inactive means flat fitted curve, though single readings scatter.

This assay concerns HeLa. The assay is described as follows: Primary qHTS to identify gynecologic anti-cancer compounds using libraries of approved drugs and bioactive compounds (AID 1345084). Further: nearly all actives have a fitted effect of over 55% in size. The settings on record: Gynecologic cancer cell panel viability, ATPlite luminescence, 48 h; series mostly up to 57.5 µM. The essentials:
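48 h compound exposure at 37 C, 5% CO2; five-point qHTS. ATPlite luminescence readout of cell ATP.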
Regarding `CO/N=C(/C(=O)N[C@@H]1C(=O)N2C(C(=O)O)=C(Cn3ccc(=N)n3CCO)CS[C@H]12)c1csc(N)n1`, the Potency entry is “inactive”.
For `CC(C)=CCC[C@](C)(O)[C@H]1CC[C@]2(C)[C@@H]1[C@H](O)CC1[C@@]3(C)CC[C@H](O)C(C)(C)[C@@H]3[C@@H](O[C@@H]3O[C@H](CO)[C@@H](O)[C@H](O)[C@H]3O[C@@H]3O[C@H](CO)[C@@H](O)[C@H](O)[C@H]3O)C[C@]12C` (stereo partly drawn), the Potency result is “inactive”.
In the case of `C[C@@H]1O[C@@H](O[C@H]2[C@H](OC(=O)[C@]34CCC(C)(C)C[C@H]3C3=CCC5[C@@]6(C)C[C@H](O)[C@H](O[C@@H]7O[C@H](CO)[C@@H](O)[C@H](O)[C@H]7O)[C@@](C)(CO)C6[C@H](O)C[C@@]5(C)[C@]3(C)CC4)OC[C@H](O)[C@@H]2O)[C@H](O)[C@H](O)[C@H]1O[C@@H]1OC[C@@H](O)[C@H](O[C@@H]2OC[C@](O)(CO)[C@H]2O)[C@H]1O` (stereo partly drawn), the activity change, negative = cytotoxicity is 4.34% [at 6.55 µM].
For the compound `CC(=O)OC1C(O)CC2(C)C(CCC(C)C23Cc2c(O)cc(CO)c(C=O)c2O3)C1(C)C` (stereo not drawn), the Potency entry was “inactive”.
Same read-out and setting: then `C/C(=C\CCC(C)CCO)C(=O)OC1(C)CCC2C(C(=O)O)=COC(OC3OC(CO)C(O)C(O)C3O)C21` (stereo not drawn), with “inactive”.
With `NC1(C(=O)NC(CCO)c2ccc(Cl)cc2)CCN(c2ncnc3[nH]ccc23)CC1` (stereo not drawn), the Potency result was “inactive”.
On the same count and under the same terms, then `CC1(C)CCCC2(C)C(C(=O)O)=CCC12` (stereo not drawn), with “inactive”.
Same read-out and setting: then `CCC(C)/C=C(C)/C=C/c1cc2c(cn1)C(=O)C(C)(OC(C)=O)C(O)=C2Cl` (stereo not drawn), with “inactive”; and `CC(O)/C=C/C1(O)C(C)C(O[C@@H]2O[C@H](CO)[C@@H](O)[C@H](O)[C@H]2O)C(O)CC1(C)C` (stereo partly drawn), with “inactive”.
As for `C[C@@H]1O[C@@H](O[C@H]2[C@H](OC(=O)[C@]34CCC(C)(C)C[C@H]3C3=CCC5[C@@]6(C)CC[C@H](O[C@@H]7O[C@H](C(=O)O)[C@@H](O)[C@H](O)[C@H]7O[C@@H]7O[C@H](CO)[C@H](O)[C@H](O)[C@H]7O)[C@@](C)(C=O)C6CC[C@@]5(C)[C@]3(C)C[C@H]4O)O[C@H](C)[C@H](O[C@@H]3O[C@H](C)[C@H](O)[C@H](O)[C@H]3O)[C@@H]2O)[C@H](O)[C@H](O)[C@H]1O[C@@H]1OC[C@@H](O)[C@H](O[C@@H]2O[C@H](CO)[C@@H](O)[C@H](O)[C@H]2O)[C@H]1O` (stereo partly drawn), the activity change, negative = cytotoxicity is 3.75% [at 6.55 µM].
`COC(=O)C12CCC(C)C(C)C1C1=CCC3C4(C)CCC(OC(C)=O)C(C)(C)C4CCC3(C)C1(C)CC2` (stereo not drawn): the Potency result is “inactive”.
As to `C=C1C(=O)O[C@H](CCC)[C@H]1C(=O)O`, the Potency entry is “inactive”.
As for `CCOc1cc(CC(=O)NC(CC(C)C)c2ccccc2N2CCCCC2)ccc1C(=O)O` (stereo not drawn), the Potency entry is “inactive”.
On to `COC1=CC(=O)CC(C)C12Oc1cc(OC)cc(O)c1C2=O` (stereo not drawn), for which the Potency result is “inactive”.
On the same count and under the same terms, then `O=C1CCC(=O)N(O)CCCCCNC(=O)CCC(=O)N(O)CCOCCNC(=O)CCC(=O)N(O)CCCCCN1`, with “inactive”.
As for `CCc1ccc(Cc2ccc3c(c2)[C@]2(OC3)O[C@H](CO)[C@@H](O)[C@H](O)[C@H]2O)cc1`, the Potency result was “inactive”.
On the same count and under the same terms, then `C=C(C(=O)O)C1CCC2(C)CCC(O)C(=C)C2C1` (stereo not drawn), with “inactive”.
With `C=C(C)C1CCC2(C(=O)O[C@@H]3O[C@H](CO[C@@H]4O[C@H](CO)[C@@H](O)[C@H](O)[C@H]4O)[C@@H](O)[C@H](O[C@@H]4O[C@@H](C)[C@H](O)[C@@H](O)[C@H]4O)[C@H]3O)CCC3(C(=O)O)C(CCC4C5(C)CCC(O)C(C)(C)C5CCC43C)C12` (stereo partly drawn), the activity change, negative = cytotoxicity was -0.105% [at 11.6 µM].
Consider `CC(NC(=O)C(O)C(C)C)C(=O)NC1C(=O)N(C)CCc2ccccc21` (stereo not drawn), for which the Potency entry was “inactive”.
For `CNC(C)C(=O)NC(C(=O)N1CCCC1c1nc(C(=O)c2ccc(F)cc2)cs1)C1CCCCC1` (stereo not drawn), the Potency result is “inactive”.
Consider `CC(=O)O[C@@H]1[C@H](O)[C@@H](O[C@@H]2O[C@@H](C)[C@H](O[C@@H]3OC[C@@H](O)[C@H](O[C@@H]4OC[C@@H](O)[C@H](O)[C@H]4O)[C@H]3O)[C@@H](O[C@@H]3O[C@H](CO)[C@@H](O)[C@H](O)[C@H]3O)[C@H]2O)[C@H](OC(=O)[C@]23CCC(C)(C)C[C@H]2C2=CCC4[C@@]5(C)CC[C@H](O[C@@H]6O[C@H](C(=O)O)[C@@H](O)[C@H](O[C@@H]7OC[C@@H](O)[C@H](O)[C@H]7O)[C@H]6O[C@@H]6O[C@H](CO)[C@H](O)[C@H](O)[C@H]6O)[C@@](C)(C=O)C5CC[C@@]4(C)[C@]2(C)CC3)O[C@@H]1C` (stereo partly drawn), for which the activity change, negative = cytotoxicity was 2.25% [at 6.55 µM].
Consider `CCN(Cc1cccnc1)C(=O)CN(c1ccc(OC)nc1)S(=O)(=O)c1ccccc1C`, for which the Potency result is “inactive”.
Same read-out and setting: then `COc1ccc(CN2C(=O)C(=O)c3cc(S(=O)(=O)N4CCC[C@H]4COc4cccnc4)ccc32)cc1`, with “inactive”; and `CC1=CC(=O)[C@]2(O[C@@H]3O[C@@H](C)[C@H](O)[C@@H](O)[C@H]3OC(=O)/C=C/c3ccccc3)C=CO[C@@H](O[C@@H]3O[C@H](CO)[C@@H](O)[C@H](O)[C@H]3O)[C@H]12`, with “inactive”.
For `O=C(O)c1ccccc1NC(=O)N1CCC(c2ccccc2C(F)(F)F)CC1`, the Potency result was “inactive”.
On the same count and under the same terms, in the case of `Nc1nc2c(ncn2[C@@H]2O[C@H](CO)[C@@H](O)[C@H]2O)c(=O)[nH]1` it was “inactive”; in that of `C/C1=C\C[C@]2(C)C(=O)C(O)=C([C@H](C)CO)[C@H]2C/C=C(\C)[C@@H](O)CC/C(C)=C/CC1`, “inactive”.
The same measure, in the same setting: then `C[C@]12C[C@@H](O)[C@@H]3C[C@@]1(O[C@@H]1O[C@H](CO)[C@@H](O)[C@H](O)[C@H]1O)[C@]3(COC(=O)c1ccccc1)C(=O)O2`, with “inactive”.

The values above are taken from PubChem BioAssay (NCATS).
